Screens as filed in PubChem BioAssay.
The list is not random: actives were taken first. Their share in the collection is about 11%.
Pf growth 96h: Primary qHTS for delayed death inhibitors of the malarial parasite plastid, 96 hour incubation. P. falciparum luciferase reporter growth, 96 h. Potency, µM (top dose mostly 28.7 µM), inactives show at the top dose activity change, negative = inhibition, actives largely listed as inhibitors. hit rate 6.9% among 320,000. AID 504834, 2011
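Erythrocytes infected with luciferase-expressing P. falciparum were dispensed at 2% hematocrit and 0.05% parasitemia (final), then incubated with compounds 96 hours at 37 C in 5% CO2. Luminescence after detection reagent addition reported growth.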
Pf growth 48h: Primary qHTS for delayed death inhibitors of the malarial parasite plastid, 48 hour incubation; P. falciparum luciferase growth in erythrocytes, 48 h; hit rate 5.9% among 310,000; Potency, µM (series often up to 28.7 µM), for inactives: top-dose activity change, negative = inhibition, usual class: inhibitors
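Here the parasites carry a stable luciferase gene and grow inside erythrocytes in Albumax-based RPMI medium with compound for one erythrocytic cycle. Activity is scored as loss of luminescent signal.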
AmpC inh no detg: qHTS Inhibitors of AmpC Beta-Lactamase (assay without detergent). AmpC nitrocefin hydrolysis, absorbance 480 nm, 0.0001% Triton. AID 485341, 2010. hit rate 0.52% among 330,000. P00811. Potency, µM (titrated, usually from 57.1 µM), for the others: at the top dose activity change, negative = inhibition, most hits filed as inhibitors;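 note: plate controls were no compound for no effect and no enzyme for full effect; nearly all actives have a fitted effect of over 20% in size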
Target sequence (P00811 whole entry, looked up): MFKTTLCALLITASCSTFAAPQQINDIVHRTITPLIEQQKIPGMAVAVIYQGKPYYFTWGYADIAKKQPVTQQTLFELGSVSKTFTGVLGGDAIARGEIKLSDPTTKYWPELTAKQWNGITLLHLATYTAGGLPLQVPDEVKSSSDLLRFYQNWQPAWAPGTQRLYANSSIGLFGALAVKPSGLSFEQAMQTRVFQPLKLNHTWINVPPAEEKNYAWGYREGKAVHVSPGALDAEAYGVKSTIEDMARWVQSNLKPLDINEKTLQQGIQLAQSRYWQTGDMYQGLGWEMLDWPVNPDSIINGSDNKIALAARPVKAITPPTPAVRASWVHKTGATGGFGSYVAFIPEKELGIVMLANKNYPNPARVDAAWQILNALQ
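20 mM phosphate pH 7.0 + 0.01% (detergent screen) or 0.0001% Triton X-100; 5.3 nM AmpC reagent; cpd preinc 15 min RT; nitrocefin (800 uM stock) to start; A480 q20 s × 4 min; Activity was normalised to no-enzyme and no-compound control wells.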
AMA1 RON2 block: qHTS for Inhibitors of AMA1-RON; Towards Development of Antimalarial Drug Lead: Primary Screen. AlphaScreen AMA1-biotinylated RON2 peptide binding. Potency, µM (highest dose often 58.2 µM), inactives show top-dose activity change, negative = inhibition, hits mostly inhibitors. hit rate 0.2% among 360,000. AID 720542, 2013;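 note: 0% = vehicle wells and -100% = peptide control; nearly all actives have a fitted effect of over 45% in size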
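AMA1 (3D7) with his tag at 25 nM final met compounds first, then biotinylated RON2 peptide at 25 nM; detection used donor plus acceptor beads, 10 µg/mL apiece, read by AlphaScreen after 30 min at room temperature.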
AmpC inh detg: qHTS Inhibitors of AmpC Beta-Lactamase (assay with detergent). Potency, µM (top dose mostly 114 µM), without a hit: at the highest dose activity change, negative = inhibition, usual class: inhibitors. AmpC hydrolysis of nitrocefin, absorbance 480 nm, 0.01% Triton. P00811. hit rate 0.041% among 370,000;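 note: 0% = no-compound wells and -100% = no-enzyme wells; nearly all actives have a fitted effect of over 25% in size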
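AmpC (5.3 nM in the dispensed reagent) in 20 mM phosphate pH 7.0 with 0.01% (detergent screen) or 0.0001% Triton X-100 was preincubated with compounds for 15 min at room temperature. Nitrocefin was then added from an 800 uM solution, and hydrolysis was followed at 480 nm.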
HCV inhibitor: qHTS Assay for Inhibitors of Hepatitis C Virus (HCV); Huh7.5.1 HCVcc-Cre infection, luciferase reporter, 44 h; Potency, µM (series often up to 41.8 µM), for the others: at the highest dose activity change, negative = inhibition, actives largely listed as inhibitors; hit rate 3.4% among 340,000; AID 651820, 2012
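Reporter virus HCVcc-Cre (~0.5 moi) infects cells exposed to compound; seeding density 1,000 cells/well with 4 h settling beforehand. Luminescence, 15 sec read, taken 44 h post-infection following a 15 min RT substrate incubation.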
Starred values were filed as active, the others as inactive; ? = inconclusive; . = not tested or not shown; [ ] = remark or other dose. Calls come from the whole dose curve; as a rule, active = well fitted curve in the direction sought with a large enough effect; inconclusive = small, poorly fitted or top-dose-only effect, or another doubt; inactive = no such curve, though single readings can be large; an effect the other way counts as inactive or inconclusive. Unless noted, % is set by controls: 0 for no effect and ±100 for the full control effect; potency is the fitted concentration of half-maximal effect.

SMILES | Pf growth 96h | Pf growth 48h | AmpC inh no detg | AMA1 RON2 block | AmpC inh detg | HCV inhibitor
COc1ccc(N(CC(=O)NCCSc2ccccn2)S(=O)(=O)c2ccccc2)cc1OC | -23.3% | -23.5% | 22.0% | -2.5% | ? | 7.4%
Fc1cccc(F)c1CN1CCN(c2ccc(Cl)cc2)CC1 | -1.7% | 3.4% | -9.7% | ? | -8.6% | 25.4%
CCCCn1c(N)c(C(=O)NCCN2CCOCC2)c2nc3ccccc3nc21 | 8.4% | ? | 195.0% | 9.9% | -11.3% | -22.1%
CCCC[C@]12Cc3c(ccc4ccccc34)C(O1)C1=C(O2)C(=O)c2ccccc2C1=O | 35.9%[5.75 µM] | 1.51µM* | -39.6%[11.4 µM] | . | -3.9%[22.9 µM] | .
CN(C(=O)Cn1cc(S(=O)(=O)Cc2ccccc2Cl)c2ccccc21)c1ccccc1 | . | . | . | . | 16.2% | .
CCCCCSc1cc(O)c(C(CNC)C(C)C)cc1OC (configuration not stated) | 0.465µM* | 0.415µM* | 76.0% | -1.9% | 10.1% | ?
COc1ccc(CCNc2nc(SCc3ccc(F)cc3)nc3ccccc23)cc1OC | . | . | . | . | 18.2% | .
Cc1ccc(-c2nc(CSc3nnc(C)n4c3cc3occc34)c(C)o2)cc1 | . | . | . | . | -9.4% | .
Cc1ccc(NC(=O)Cn2c(=O)n(Cc3nc(-c4ccccc4)no3)c(=O)c3ccccc32)c(C)c1 | . | . | . | . | -5.4% | .
CCN(CC)C(=O)c1ccc2c(c1)C1C=CCC1C(C(=O)O)N2 (configuration not stated) | 21.2% | 16.7% | -17.8% | 12.6µM* | -4.6% | -17.3%
Cc1ccc(NC(=O)c2nn(C34CC5CC(CC(C5)C3)C4)cc2[N+](=O)[O-])cc1 | 1.47µM* | ? | -6.2% | -6.8% | -2.3% | ?
CCN(CC)S(=O)(=O)c1ccc(C)c(NC(=S)N2CCN(Cc3ccc4c(c3)OCO4)CC2)c1 | -4.8% | -1.5% | 67.2% | -16.2% | 8.7% | 6.31µM*
CCc1nn(CC(=O)NCc2ccccc2Cl)c(=O)c2cc3ccccc3n12 | . | . | . | . | 15.8% | .
N#CCC(=O)Nc1ncc(Cc2ccccc2Cl)s1 | 50.5%[1.15 µM] | ? | 17.8µM* | 106.8% | -8.3% | -23.1%
Clc1ccc(-c2csc(Nc3ccccc3)[n+]2Cc2ccco2)c(Cl)c1 | ? | 11.7µM* | -29.6% | ? | 5.4% | ?
Cc1cc(C)n(-c2nc(NCC(C)O)c3c4c(sc3n2)CCCC4)n1 (configuration not stated) | ? | . | 182.1% | -2.7% | -1.2% | 5.62µM*
Cc1cccc(N2CCN(C(=O)CCCSc3nc4ccccc4[nH]3)CC2)c1C | 9.28µM* | ? | -5.9% | 4.8% | 4.1% | .
O=C(Cc1ccc(Cl)c(Cl)c1)Nc1ccccc1N1CCCC1 | 11.7µM* | -12.0% | -56.0% | 5.6% | -3.0% | ?
Nc1cc(N2CCNCC2)c([N+](=O)[O-])cc1Cl | 31.6% | -3.3% | -22.8% | 10.2% | -5.3% | 4.5%
COc1cc(CNC(=O)C2CCCCN2S(=O)(=O)c2ccc(F)cc2)cc(OC)c1OC (configuration not stated) | . | . | . | . | -0.4% | .
COc1ccc(C)cc1NC(=O)C(Sc1nnc(Nc2ccccc2F)s1)c1ccccc1 (configuration not stated) | 0.0% | -12.9% | 3.55µM* | -16.9% | -7.7% | ?
Cn1c(=O)cc(SCC(=O)NCc2ccc(F)cc2)c2cc(Cl)ccc21 | . | . | . | . | 16.1% | .
COc1ccc(Nc2ccccc2N)cc1 | ? | ? | -22.8% | ? | -1.7% | ?
O=C(Nc1cc2c(cc1C(=O)c1cccc(Br)c1)OCCO2)c1ccccc1F | . | . | . | . | -1.4% | .
